Assay results as given in PubChem BioAssay AID1445 (SRMLSC, 2008).
About 910 (0.41%) of roughly 220,000 compounds were called active. The list comes from a sample in which actives are over-represented; it also holds similar structures and randomly drawn compounds. Results with a measured potency or affinity are listed apart. A number with no mark means an inactive call.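 How the source made its calls: active means primary inhibition above the hit cutoff, then over 50% inhibition at one or more dose response concentrations (cut at about 23% in these data, passing the limit was not always enough); inconclusive means conflicting primary data, or primary hits not chosen for dose response; inactive means low primary inhibition, or under 50% at every dose.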

Each molecule was assayed against Aminopeptidase N (Plasmodium falciparum (isolate 3D7)) (UniProt O96935) (assay: malaria alanyl aminopeptidase activity blockers – biochemical, fluorogenic H-Leu-NHMec substrate, 1536-well (AID 1445;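 further: plate controls were DMSO full reaction for no effect and no enzyme background for full effect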)). Settings: recombinant M1AAP, H-Leu-NHMec fluorogenic kinetic assay; at 30 µM, hits give high values unless noted.
Chain of Aminopeptidase N (Plasmodium falciparum (isolate 3D7)) (O96935 whole entry, looked up): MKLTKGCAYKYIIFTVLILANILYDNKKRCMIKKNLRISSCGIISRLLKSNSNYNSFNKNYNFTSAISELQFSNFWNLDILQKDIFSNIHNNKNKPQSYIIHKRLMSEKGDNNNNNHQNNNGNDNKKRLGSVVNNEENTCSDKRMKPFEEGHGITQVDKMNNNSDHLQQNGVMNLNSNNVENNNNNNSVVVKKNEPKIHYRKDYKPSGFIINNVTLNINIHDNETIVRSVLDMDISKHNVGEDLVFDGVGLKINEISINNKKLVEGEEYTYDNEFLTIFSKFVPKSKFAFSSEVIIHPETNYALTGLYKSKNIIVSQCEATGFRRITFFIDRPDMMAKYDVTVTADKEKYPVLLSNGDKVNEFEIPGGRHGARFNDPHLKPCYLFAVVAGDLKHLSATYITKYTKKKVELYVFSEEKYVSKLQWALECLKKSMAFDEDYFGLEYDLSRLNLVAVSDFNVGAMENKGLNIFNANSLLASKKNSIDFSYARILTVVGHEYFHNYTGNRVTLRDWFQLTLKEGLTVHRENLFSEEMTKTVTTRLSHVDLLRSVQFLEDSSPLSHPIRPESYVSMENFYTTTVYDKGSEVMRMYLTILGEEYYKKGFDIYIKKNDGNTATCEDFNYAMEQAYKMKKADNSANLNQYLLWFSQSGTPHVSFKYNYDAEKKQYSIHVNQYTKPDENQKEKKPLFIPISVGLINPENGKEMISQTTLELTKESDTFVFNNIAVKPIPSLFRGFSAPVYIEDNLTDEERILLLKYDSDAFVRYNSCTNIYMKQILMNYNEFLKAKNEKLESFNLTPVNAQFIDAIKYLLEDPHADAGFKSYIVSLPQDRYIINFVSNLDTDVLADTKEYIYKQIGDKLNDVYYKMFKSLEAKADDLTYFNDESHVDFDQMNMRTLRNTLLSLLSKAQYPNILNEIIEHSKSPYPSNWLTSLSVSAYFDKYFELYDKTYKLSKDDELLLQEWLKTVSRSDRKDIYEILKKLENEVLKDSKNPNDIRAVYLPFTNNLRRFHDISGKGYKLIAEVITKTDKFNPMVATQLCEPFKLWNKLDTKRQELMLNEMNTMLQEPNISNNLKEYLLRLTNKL

SMILES | inhibition
O=C(Cn1cc(C(F)(F)F)ccc1=O)N1CCN(S(=O)(=O)c2ccc(Cl)cc2)CC1 | 0.58%
Cc1cccc(NC(=O)CN2CCSc3ccccc32)c1 | 6.82%
CC(=O)Nc1cccc(NS(=O)(=O)c2ccccc2[N+](=O)[O-])c1 | -4.08%
Cc1ccc2c(c1)c1nnc(SCC(=O)N3CCN(c4ccc(F)cc4)CC3)nc1n2CC(=O)O | 2.3%
O=C(COc1ncnc2ccccc12)N1CCN(S(=O)(=O)c2ccccc2)CC1 | 28.2% (active)
O=c1[nH]c2ccc(Br)cc2c(-c2ccccc2)c1N1CCOCC1 | 3.65%
Cc1cccc(NC(=O)CN2C(=O)COc3ccc(Cl)cc32)c1C | 0.78%
O=C(NNC(=O)c1ccccc1Br)c1ccccc1Cl | 5.77%
COc1cc(/C=C2\SC(=S)N(N3CCOCC3)C2=O)ccc1O | -11.3%
Cc1cccc(NC(=S)NC(NC(=O)c2ccco2)C(Cl)(Cl)Cl)c1 (centres undefined) | 18.2%
COc1ccc2[nH]cc(CCN=C3SCC(=O)N3C)c2c1 | -3.56%
COc1cc2c(cc1OC)-c1cc(Nc3ccc4c(c3)OCCO4)nc(=O)n1CC2 | 24.9% (active)
CCN(CCO)c1nc(SC)nc2c1sc1nc(-c3ccco3)c3c(c12)CCC3 | 20%
CC(C)Nc1nc(NNc2nc(Cl)nc(NC(C)(C)C)n2)nc(NC(C)C)n1 | -3.65%
O=C(NC1CCCCC1)NC1CC2CCC(C1)N2C(=S)NCc1ccco1 (centres undefined) | 19.9%
CSc1nc2c(c(=O)n1-c1ccccc1)SCC2 | 9.44%
Nc1ccnn1Cc1ccc(Br)s1 | 14.7%
COC(=O)c1ccc(C)c(NS(=O)(=O)c2ccc3c(c2)OCCO3)c1 | 9.88%
COc1ccc(/C=N/NC(=O)c2[nH]c3ccc(Br)cc3c2-c2ccccc2)cc1 | 2.81%
O=C(NCc1ccc2c(c1)OCO2)C1CCN(S(=O)(=O)N2CCCCC2)CC1 | 10.8%
C=CCn1c(SCC(=O)/C(C#N)=C(\C)N)nc2sc(CC)cc2c1=O | 5.1%
Cc1ccc(S(=O)(=O)N(C)C)cc1NC(=O)Nc1ccccc1 | 3.2%
Cc1ccc(CN2CCN(C3CSCCSC3)CC2CCO)cc1 (centres undefined) | -1.96%
CCOc1ccc(/C=C2\SC(=S)NC2=O)cc1OC | 17.4%
COC(=O)c1nc(N)sc1-c1ccc(Cl)cc1 | 7.93%

SMILES | inhibition
C=C(C)C(=O)Nc1cccc(C2=NOC3(C2)C[C@@H](C(N)=O)N(C(=O)c2ccc(Cl)cc2)C3)c1 (some centres undefined) | 4.17%
O=c1[nH]c2cc3c(cc2cc1CN(Cc1cccnc1)Cc1nnnn1Cc1ccco1)OCCO3 | 26.5% (active)
COC(=O)N/N=C/c1cc(Br)ccc1O | 17.8%
CCOc1ccc(C(=O)NC2CCN(C(=S)NCc3ccco3)CC2)cc1 | 11.3%
O=C(NCc1cccs1)C1CCCN(S(=O)(=O)c2ccc(Br)s2)C1 (centres undefined) | 18.8%
CCN(CC)S(=O)(=O)c1ccc(-c2nnc(SCC(C)=O)o2)cc1 | 26.5% (active)
CC(C)CSC1=NSC2=NC(=O)/C(=C\c3coc4ccccc4c3=O)C(=N)N12 | 19.5%
CNc1oc(-c2cccs2)nc1C#N | 13%
O=C(O)c1cccc(S(=O)(=O)Nc2ccccc2Cl)c1 | 0.86%
CCOc1ccc(-c2cn(-c3cccc(SC)c3)c(=O)[nH]2)cc1 | 7.5%
COc1cc(/C=C2\SC(=S)N(Nc3ccccc3)C2=O)ccc1O | 13.9%
Cn1c(=O)c2c(nc(SCCN3CCOCC3)n2Cc2ccc(F)cc2)n(C)c1=O | -1.46%
O=C1CC(c2ccco2)CC(O)=C1C=Nc1cc(Cl)ccc1Cl (centres undefined) | 4.23%
COc1ccc(Br)cc1/C=N/NC(=O)C(c1ccncc1)N1CCOCC1 (centres undefined) | -2.26%
COc1cc(C(=S)N2CCCC2)ccc1OS(=O)(=O)c1ccc(NC(C)=O)cc1 | -0.31%
COc1cccc(NC(=O)C2CCCN(S(=O)(=O)c3cccc4cccnc34)C2)c1 (centres undefined) | 4.01%
NNC(=O)CSc1nnnn1-c1ccccc1 | -3.57%
CC(=O)Nc1ccccc1-c1nc2ccc(C(=O)N3CCN(c4cc(C)ccc4C)CC3)cc2[nH]c1=O | 4.66%
CC(=O)Nc1ccc(S(=O)(=O)NNC2=NS(=O)(=O)c3ccccc32)cc1 | 5.01%
C/C=C/c1ccc(OCCOc2ccc(C=O)cc2)c(OC)c1 | 9.05%
O=c1[nH]ncc(N2CCCCCC2)c1Cl | 5.89%
Cc1ccc(C2C(=O)N(C3CCC(C)CC3)CC(=O)N2C2CC2)cc1 (centres undefined) | 6.72%
Brc1ccc(C2Nc3cccc4cccc(c34)N2)s1 | 1.05%
O=C(CSc1nc2ccccc2nc1SCC(=O)N1CCOCC1)N1CCOCC1 | 6.36%
Cc1ccc2nc(N3C(=O)C(O)=C(C(=O)c4cc5ccccc5o4)C3c3cccs3)sc2c1 (centres undefined) | 10.6%

SMILES | inhibition
COc1cc(N2CN=c3s/c(=C\c4ccccn4)c(=O)n3C2)cc(OC)c1OC | 5.01%
CC1(C)OC2OC(C(=O)N/N=C/c3ccccc3F)C3OC(C)(C)OC3C2O1 (centres undefined) | -0.42%
O=C(O)c1ccc(-c2ccccn2)s1 | 0.37%
O=C(Nc1ccccc1)c1ccc2nc(-c3ccco3)c(-c3ccco3)nc2c1 | 13.6%
C/C(=N/NS(=O)(=O)c1ccc(C)cc1)c1ccc(NC(=O)C(F)(F)F)cc1 | 2.89%
COCCCNc1ccc([N+](=O)[O-])cc1C(=O)Nc1cccc(C)n1 | 2.01%
O=C(CSc1nc2c(c(=O)[nH]1)CCCC2)Nc1ccc(Cl)cc1F | -2.08%
CCOC(=O)c1c(C)[nH]c(C(=O)Nc2ccc(C)c(Cl)c2)c1C | -6.14%
CN1C(=O)/C(=N/OC(=O)c2ccccc2)c2ccccc21 | -0.99%
CCCc1c(C(=O)NNc2cc(C(F)(F)F)ccc2Cl)cnn1-c1ccccc1 | -1.62%
Cc1cc(C)nc(NS(=O)(=O)c2ccc(N3C(=O)c4ccccc4C3=O)cc2)n1 | 0.35%
COc1ccc(NC(=O)CSc2c(C)n[nH]c2C)cc1 | 0.25%
COc1ccc(N2CCN(CC(=O)N3CCC(C)CC3)CC2)cc1 | 24.4% (active)
Cc1c(N2C(=O)C(=O)/C(=C(/O)c3ccccc3)C2c2ccc(F)cc2)c(=O)n(-c2ccccc2)n1C (centres undefined) | 5.61%
COc1cccc(-n2c(SCC(=O)NC3CCCCC3)nc3n[nH]c(C)c3c2=N)c1 | 57.3% (active)
NNC(=O)c1ccc(O)cc1O | 11.6%
Cc1nc2ccccc2c2oc(C(=O)N3CCC(N4CCCCC4)CC3)cc12 | -1.44%
Cn1c(SCC(=O)N2CCOCC2)nnc1-c1cccc(NC(=O)c2ccccc2F)c1 | 25.4% (active)
Cc1ccc(S(=O)(=O)Nc2ccccn2)cc1[N+](=O)[O-] | 2.61%
CN(Cc1cnccn1)Cc1nc(Cc2cccc(F)c2)no1 | 2.76%
Fc1cccc(Nc2nc(Cl)nc(Cl)n2)c1 | 8.99%
CCOC(=O)C1CCN(C(=O)COc2ccc(N(C)S(=O)(=O)c3ccc(OCC)cc3)cc2)CC1 | -2.18%
COc1ccccc1N1C(=O)c2ccc(C(=O)Nc3nccs3)cc2C1=O | 7.44%
CCn1c(NC(=O)c2cccs2)c(-c2cccs2)c(=O)c2ccccc21 | 27% (active)
O=C(O)C(Cc1ccccc1)N1C(=O)/C(=C/c2cccs2)SC1=S (centres undefined) | 11.1%

SMILES | inhibition
O=C(CCc1ccc(S(=O)(=O)N2CCOCC2)cc1)Nc1ccc(N2CCOCC2)cc1 | 3.54%
O=C(Cn1nc2ccccc2n1)N/N=C/c1cc([N+](=O)[O-])ccc1O | 37.9%
CC1=CCC2C(=O)N(c3ccc(S(N)(=O)=O)cc3)C(=O)C2C1 (centres undefined) | 2.35%
O=C(O)CCC(=O)N1N=C(c2ccco2)CC1c1cccs1 (centres undefined) | -6.29%
O=C(CSc1nnc(Nc2ccccc2)s1)NCCN1C(=O)CSC1=O | 0.85%
COc1ccc(NC(=O)c2ccc(S(=O)(=O)N(C)C)cc2)cc1OC | -1.14%
O=C(COC(=O)/C=C/c1ccc(S(=O)(=O)N2CCOCC2)cc1)NCc1ccccc1 | 7.02%
O=C(NC(=S)NC1C2CC3CC(C2)CC1C3)C12CC3CC(CC(C3)C1)C2 (centres undefined) | 5.47%
COc1ccc(-c2cc(-c3cccnc3)c(C#N)c(N)n2)cc1 | 11.1%
CC(=O)c1sc2nc(C)cc(C)c2c1N | 3.82%
O=C1NC(=O)/C(=C\c2ccccc2OCc2ccccc2)S1 | 12.7%
Cc1ncc(CO)c(/C=N/NC(=S)Nc2ccc(C(C)C)cc2)c1O | 9.46%
CCc1c(C)c2ccc(OCC(=O)N(C)C)c(C)c2oc1=O | 0.38%
Cc1cc(C)n2nc(N)c(N=Nc3ccc4c(c3)OCO4)c2n1 | -0.91%
Cc1cc2c(=O)oc(-c3ccccc3Br)nc2s1 | -4.08%
COC(=O)c1ccccc1NC(=O)Cn1cnc2ccc(S(=O)(=O)N3CCC(C)CC3)cc2c1=O | 20.3%
Cc1ccnc(NS(=O)(=O)c2cnc(Cl)c(Br)c2)c1 | 4.88%
CCCN=C(C)C1=C(O)c2ccccc2C1=O | 3.71%
O=C(CCn1c(=O)oc2ccccc21)Nc1ccc2c(c1)OCCO2 | -5.19%
COc1cc2c(cc1NC(=O)c1cc(-c3ccncc3)nc3ccc(C)cc13)oc1ccccc12 | 0.05%
Cc1c(Cc2ccccc2)c(=O)oc2c(O)c(O)ccc12 | 17.1%
CCCCCn1c(-c2ccco2)nc2nc3ccccc3nc21 | 13%
CC(=O)Nc1cc2c(cc1[N+](=O)[O-])OCCO2 | 6.17%
COc1cc(NC(=S)N2CCCC(CO)C2)cc(OC)c1 (centres undefined) | -7.92%
